{"source": "PubChem BioAssay (NCI)", "note": "Where “and” joins values, the source holds several entries; their conditions need not be identical. Identical values can stand only once. The panel holds about 83,000 compounds, 20% with a hit somewhere; the sample as a whole holds those more often.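 Compound tested at a single concentration for 48 hours in 96-well plates; a percent growth value below 10 was scored as active.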 Calls of active or inactive are those of the source. Starred links: 1 amine or outer side, 2 acyl side, 3 side chain; linkers in the order of their positions; H or OH if unused. Positions of bridges follow the written chain, without caps; N, C: chain ends. Non-standard residues stand in square brackets, D forms with d. Residues, ends and D or L forms follow the SMILES beside them. Chains are numbered I, II in the order given. Actinocin(9to1) = Cc1c2oc3c(C)ccc(C(=O)[*:1])c3nc-2c(C(=O)[*:2])c(N)c1=O; aThr = C[C@H](O)[C@H](N)C(=O)O; NMeV = CN[C@H](C(=O)O)C(C)C; Sar = CNCC(=O)O"}
{"system": "TK-10 renal", "assay": "NCI-60 one-dose screen, 48 h (100 = growth as untreated, 0 = no growth, -100 = all killed)", "details": "10 µM"}
{"compound": "N#C/C(=C1C=C/C(=N\\O)C(Cl)=C\\1)c1ccccc1", "growth": "53.1% (inactive)"}
{"compound": "CN(C)CCC(=O)c1c[nH]c2ccccc12", "growth": "103% (inactive)"}
{"compound": "O=c1[nH]cc(F)c(=O)[nH]1", "growth": "71.2% (inactive)"}
{"compound": "CSc1ccc2c(c1)C(N1CCN(C)CC1)Cc1ccccc1S2", "note": "(configuration not stated)", "growth": "43.1% (inactive)"}
{"compound": "COc1cc(C(C)(C)C)cc(OC)c1C(O)(c1c(OC)cc(C(C)(C)C)cc1OC)c1c(OC)cc(C(C)(C)C)cc1OC", "growth": "-90.8% (active)"}
{"compound": "S=c1[nH]nc(Cc2ccccc2)c(=S)[nH]1", "growth": "99.7% (inactive)"}
{"compound": "O=C(/C(=C/c1ccccc1)CBr)c1ccccc1", "growth": "116% (inactive)"}
{"compound": "Nc1ccc2cc(Br)c3ccccc3c2c1", "growth": "85.8% (inactive)"}
{"compound": "CN1CCN(c2ccc3nc(-c4ccc5nc(-c6ccc(O)cc6)[nH]c5c4)[nH]c3c2)CC1", "growth": "111% (inactive)"}
{"compound": "Cc1cc(NCCCN(C)C)c2ccc3c(ccc4c(NCCCN(C)C)cc(C)nc43)c2n1", "growth": "-42.2% (active)"}
{"compound": "Cc1c2oc3c(C)ccc(C(=O)N[C@@H]4C(=O)N[C@H](C(C)C)C(=O)N5CCC[C@H]5C(=O)N(C)CC(=O)N(C)[C@@H](C(C)C)C(=O)O[C@H]4C)c3nc-2c(C(=O)N[C@@H]2C(=O)N[C@H](C(C)C)C(=O)N3CCC[C@H]3C(=O)N(C)CC(=O)N(C)[C@@H](C(C)C)C(=O)O[C@H]2C)c(N)c1=O", "note": "(I: [aThr][dV]P[Sar][NMeV] / II: [aThr][dV]P[Sar][NMeV]; ester I:1-I:C, II:1-II:C; linker I:N-II:N via Actinocin(9to1))", "growth": "9.15% (active)"}
{"compound": "Cc1cnc(/C=N\\NC(N)=S)c2cccc(N)c12", "growth": "19.6% (inactive)"}
{"compound": "CCCCCCCCCCCCCCCCCN", "growth": "102% (inactive)"}
{"compound": "BrC/C=C/C[P+](c1ccccc1)(c1ccccc1)c1ccccc1", "growth": "48.7% (inactive)"}
{"system": "ACHN renal", "assay": "NCI-60 one-dose screen, 48 h (100 = growth as untreated, 0 = no growth, -100 = all killed)", "details": "10 µM"}
{"compound": "N#C/C(=C1C=C/C(=N\\O)C(Cl)=C\\1)c1ccccc1", "growth": "25.7% (inactive)"}
{"compound": "CN(C)CCC(=O)c1c[nH]c2ccccc12", "growth": "105% (inactive)"}
{"compound": "O=c1[nH]cc(F)c(=O)[nH]1", "growth": "39.8% (inactive) and 60.1% (inactive)"}
{"compound": "CSc1ccc2c(c1)C(N1CCN(C)CC1)Cc1ccccc1S2", "note": "(configuration not stated)", "growth": "12% (inactive)"}
{"compound": "COc1cc(C(C)(C)C)cc(OC)c1C(O)(c1c(OC)cc(C(C)(C)C)cc1OC)c1c(OC)cc(C(C)(C)C)cc1OC", "growth": "-93% (active)"}
{"compound": "S=c1[nH]nc(Cc2ccccc2)c(=S)[nH]1", "growth": "107% (inactive)"}
{"compound": "O=C(/C(=C/c1ccccc1)CBr)c1ccccc1", "growth": "70% (inactive)"}
{"compound": "Nc1ccc2cc(Br)c3ccccc3c2c1", "growth": "66% (inactive)"}
{"compound": "CN1CCN(c2ccc3nc(-c4ccc5nc(-c6ccc(O)cc6)[nH]c5c4)[nH]c3c2)CC1", "growth": "94.4% (inactive)"}
{"compound": "Cc1cc(NCCCN(C)C)c2ccc3c(ccc4c(NCCCN(C)C)cc(C)nc43)c2n1", "growth": "-75.2% (active)"}
{"compound": "Cc1c2oc3c(C)ccc(C(=O)N[C@@H]4C(=O)N[C@H](C(C)C)C(=O)N5CCC[C@H]5C(=O)N(C)CC(=O)N(C)[C@@H](C(C)C)C(=O)O[C@H]4C)c3nc-2c(C(=O)N[C@@H]2C(=O)N[C@H](C(C)C)C(=O)N3CCC[C@H]3C(=O)N(C)CC(=O)N(C)[C@@H](C(C)C)C(=O)O[C@H]2C)c(N)c1=O", "note": "(I: [aThr][dV]P[Sar][NMeV] / II: [aThr][dV]P[Sar][NMeV]; ester I:1-I:C, II:1-II:C; linker I:N-II:N via Actinocin(9to1))", "growth": "3.24% (active)"}
{"compound": "Cc1cnc(/C=N\\NC(N)=S)c2cccc(N)c12", "growth": "10.2% (inactive)"}
{"compound": "CCCCCCCCCCCCCCCCCN", "growth": "97% (inactive)"}
{"compound": "BrC/C=C/C[P+](c1ccccc1)(c1ccccc1)c1ccccc1", "growth": "43.4% (inactive)"}
{"system": "CAKI-1 renal", "assay": "NCI-60 one-dose screen, 48 h (100 = growth as untreated, 0 = no growth, -100 = all killed)", "details": "10 µM"}
{"compound": "N#C/C(=C1C=C/C(=N\\O)C(Cl)=C\\1)c1ccccc1", "growth": "5.29% (active)"}
{"compound": "CN(C)CCC(=O)c1c[nH]c2ccccc12", "growth": "94.4% (inactive)"}
{"compound": "O=c1[nH]cc(F)c(=O)[nH]1", "growth": "28.5% (inactive) and 63.3% (inactive)"}
{"compound": "CSc1ccc2c(c1)C(N1CCN(C)CC1)Cc1ccccc1S2", "note": "(configuration not stated)", "growth": "19.5% (inactive)"}
{"compound": "COc1cc(C(C)(C)C)cc(OC)c1C(O)(c1c(OC)cc(C(C)(C)C)cc1OC)c1c(OC)cc(C(C)(C)C)cc1OC", "growth": "-69.1% (active)"}
{"compound": "S=c1[nH]nc(Cc2ccccc2)c(=S)[nH]1", "growth": "97.6% (inactive)"}
{"compound": "O=C(/C(=C/c1ccccc1)CBr)c1ccccc1", "growth": "60.1% (inactive)"}
{"compound": "Nc1ccc2cc(Br)c3ccccc3c2c1", "growth": "20.1% (inactive)"}
{"compound": "CN1CCN(c2ccc3nc(-c4ccc5nc(-c6ccc(O)cc6)[nH]c5c4)[nH]c3c2)CC1", "growth": "92.6% (inactive)"}
{"compound": "Cc1cc(NCCCN(C)C)c2ccc3c(ccc4c(NCCCN(C)C)cc(C)nc43)c2n1", "growth": "-41.7% (active)"}
{"compound": "Cc1c2oc3c(C)ccc(C(=O)N[C@@H]4C(=O)N[C@H](C(C)C)C(=O)N5CCC[C@H]5C(=O)N(C)CC(=O)N(C)[C@@H](C(C)C)C(=O)O[C@H]4C)c3nc-2c(C(=O)N[C@@H]2C(=O)N[C@H](C(C)C)C(=O)N3CCC[C@H]3C(=O)N(C)CC(=O)N(C)[C@@H](C(C)C)C(=O)O[C@H]2C)c(N)c1=O", "note": "(I: [aThr][dV]P[Sar][NMeV] / II: [aThr][dV]P[Sar][NMeV]; ester I:1-I:C, II:1-II:C; linker I:N-II:N via Actinocin(9to1))", "growth": "-13.7% (active)"}
{"compound": "Cc1cnc(/C=N\\NC(N)=S)c2cccc(N)c12", "growth": "2.66% (active)"}
{"compound": "CCCCCCCCCCCCCCCCCN", "growth": "91.1% (inactive)"}
{"compound": "BrC/C=C/C[P+](c1ccccc1)(c1ccccc1)c1ccccc1", "growth": "103% (inactive)"}
